Measured values from PubChem BioAssay AID1671189 (National Center for Advancing Translational Sciences (NCATS), 2021).
In all, about 1,100 compounds went through this assay and about 70 (6%) were called active. About 22% were inconclusive and are not listed. Calls follow the shape of the dose curve; as a rule, active = well fitted curve in the direction sought with a large enough effect; inconclusive = small, poorly fitted or top-dose-only effect, or another doubt; inactive = no such curve, though single readings can be large or run the other way. The entries come from a sample that favours actives as a whole. Where a call stands in place of a potency, no number is given.

target: Polyunsaturated fatty acid lipoxygenase ALOX12 (Homo sapiens) (UniProt P18054); test: Confirmatory qHTS assay for inhibitors of human arachidonate 12S-lipoxygenase (ALOX12): Round 2; settings: purified human 12-LOX, xylenol orange absorbance; series mostly up to 125 µM
Sequence (P18054 whole entry, looked up): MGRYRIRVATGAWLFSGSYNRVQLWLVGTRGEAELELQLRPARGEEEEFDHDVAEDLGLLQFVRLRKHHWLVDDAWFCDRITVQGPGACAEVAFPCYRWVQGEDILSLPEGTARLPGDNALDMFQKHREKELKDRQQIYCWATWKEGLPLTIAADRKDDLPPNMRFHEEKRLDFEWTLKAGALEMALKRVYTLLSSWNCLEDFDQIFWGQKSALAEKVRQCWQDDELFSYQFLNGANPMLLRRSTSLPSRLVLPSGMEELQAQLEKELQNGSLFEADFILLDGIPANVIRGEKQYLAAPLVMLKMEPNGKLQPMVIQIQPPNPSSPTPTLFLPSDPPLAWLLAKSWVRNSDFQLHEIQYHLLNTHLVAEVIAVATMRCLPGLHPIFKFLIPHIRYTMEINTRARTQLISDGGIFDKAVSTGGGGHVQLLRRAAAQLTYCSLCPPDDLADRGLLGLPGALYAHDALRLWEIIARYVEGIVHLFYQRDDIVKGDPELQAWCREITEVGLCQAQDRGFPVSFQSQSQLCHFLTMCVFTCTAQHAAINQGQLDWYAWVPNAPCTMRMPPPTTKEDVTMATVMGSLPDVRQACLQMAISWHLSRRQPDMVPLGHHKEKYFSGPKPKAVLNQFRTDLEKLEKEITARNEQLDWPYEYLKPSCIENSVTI
Outline: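 Purified human enzyme (150 nM) in 25 mM Hepes, 0.01% Triton X-100, pH 7.0, preincubated 15 min with compound, then 40 uM arachidonic acid for 30 min at room temperature. Hydroperoxide detected by Fe-XO, read as 573/405 nm absorbance ratio.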
Potency is read from the fitted curve at half-maximal effect.

Structure (SMILES) | Potency
CCC(=O)N1Cc2ccccc2CC2(CCCN(CC3CCNCC3)C2)C1 (stereo not drawn) | inactive
C[S+](=O)([O-])N1Cc2ccccc2CC2(CCCCN2CC2CCNCC2)C1 (stereo not drawn) | inactive
COc1cccc(N2C(=O)NC(=NC3CCCCC3)C23CCCN([S+](=O)([O-])c2cccs2)C3)c1 (stereo not drawn) | inactive
O=C1Nc2ccccc2CC12CN(CC1CCCC1)C2 | inactive
COc1ccc(CN2Cc3[nH]cnc3C[C@H]2C(=O)NCc2ccco2)cc1 | inactive
CN1CC(=O)N(C2CCCNCC2)Cc2c(NCC3CC3)ncnc21 (stereo not drawn) | inactive
Cc1ccc(NC(=O)N2Cc3[nH]cnc3C[C@H]2c2nc(-c3ccc4ccccc4c3)no2)cc1 | inactive
COc1ccc(CN2Cc3[nH]cnc3C[C@H]2c2nc(-c3ccncc3)no2)cc1 | inactive
O=C(NC1CCCCC1)N1Cc2[nH]cnc2C[C@H]1c1nc(-c2cccc([N+](=O)[O-])c2)no1 | 6.31 µM (active)
O=C(C1CCCC1)N1CC2(CCN(Cc3ccc(Cl)cc3)C2)Cc2ccccc21 (stereo not drawn) | 6.22 µM (active)
O=[S+]([O-])(c1ccccc1)N1CC(Oc2ccc(F)c(F)c2)C1 | inactive
COc1ccc(N2CC3CCC(C2)N3C(=O)c2ccc3c(c2)OCO3)cc1 | inactive
O=C1NC2(Cc3ccccc31)CN(C(=O)c1ccc3c(c1)OCO3)C2 | inactive
CCCc1nc(C)cc(N2CCC(NCCc3ccc(Cl)cc3)CC2)n1 | 2.24 µM (active)
COc1cccc([S+](=O)([O-])N2CC(Oc3ccc(F)c(F)c3)C2)c1 | inactive
O=C(c1ccccc1)N1CCn2c(nnc2C2CCNCC2)C1 | inactive
CNC(=O)[C@@H](C1CCCCC1)N1CCC[C@H]1C(=O)N1CCC1 | 15.8 µM (active)
CCOCCNc1ncnc2c1CN(C1CCNCC1)C(=O)CN2C | inactive
C#CCN(C)C(=O)[C@@H]1CCCN1[C@H](CC(C)C)C(=O)NC | inactive

Structure (SMILES) | Potency
O=C(N1CCCC1)N1CCN(c2ccc(Cl)nn2)C(=O)C1 | inactive
COc1ccc(-c2nc(C3CC3)nc3c2CCN(C(=O)c2ccc(C(F)(F)F)cc2)CC3)cc1 | inactive
CC(NC(=O)C1CCN(c2cc(C(F)(F)F)ncn2)CC1)c1ccccc1 (stereo not drawn) | inactive
COc1ccc(CNc2ncnc3c2CN(C2CCNCC2)C(=O)CN3C)cc1 | inactive
C=CCNc1oc(-c2cccc3ccccc23)nc1C#N | inactive
COC(=O)[C@@H]1Cc2nc[nH]c2CN1C1CCOCC1 | inactive
O=c1n(-c2cccc(Cl)c2)nc2n1CCN([S+](=O)([O-])c1cccs1)C2 | inactive
O=C(Nc1ccc(-c2cccc(F)c2)cc1)C1CCCN1Cc1cnc[nH]1 (stereo not drawn) | inactive
O=C(c1ccccn1)N1CCn2c(nn(-c3ccc(Cl)cc3)c2=O)C1 | inactive
CC(C)c1ccc(CNC(=O)C2CCN(c3cc(C(F)(F)F)ncn3)CC2)cc1 | inactive
COc1ccc(OC2CN(Cc3cccc4ccccc34)C2)cc1 | inactive
O=C1Nc2ccccc2CN(CC2CCCCC2)C12CCNCC2 | 49.4 µM (active)
CC(C)NC(=O)N1CCC2(CC1)CN(C(=O)Cc1c[nH]c3ccccc13)CCO2 | inactive
O=C1NC(=NC2CCCC2)C2(CCN(CC3CC3)C2)N1c1cccnc1 (stereo not drawn) | inactive
CC(C)C[C@@H](N)C(=O)O | inactive
O=C(NCC(F)(F)F)c1cc(C2CC2)nc2c1c(C1CCCN1)nn2-c1ccccc1 (stereo not drawn) | inactive
CC(=O)NC1CC2(CCN(C(=O)Cc3c(C)noc3C)CC2)Oc2ccccc21 (stereo not drawn) | inactive
Cc1cc(C(=O)NC2CCNCC2)c2c(C3CCNCC3)noc2n1 | inactive
Cn1nc(C2CCNC2)c2c(C(=O)NCc3ccncc3)cc(C3CC3)nc21 (stereo not drawn) | inactive
